Assay results from PubChem BioAssay (NCATS).
Several values for one entry are separate records, joined by “and”; a condition that tells them apart may be missing. Identical values can stand only once. Results filed as inconclusive are left out. Activity calls are given as the source filed them. Unless noted, calls come from the whole dose curve; as a rule, active = well fitted curve in the direction sought with a large enough effect; inconclusive = small, poorly fitted or top-dose-only effect, or another doubt; inactive = no such curve, though single readings can be large; an effect the other way counts as inactive or inconclusive.

Legend:
[1] = Cell Viability - BJ (AID 421; calls by dose curve;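 note: potency is the fitted concentration of half-maximal effect; cells exposed to compound for 40 hours at 37 °C before readout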); settings: BJ fibroblast viability, qHTS
Method in brief: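 Normal human BJ foreskin fibroblasts, 1500/well in complete medium, treated 40 hr at 37 °C. Cellular ATP by CellTiter-Glo luminescence; normalized to DMSO and 100 uM tamoxifen, AC50 from Hill fit.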

[2] = Cell Viability - Hek293 (AID 427;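 active = compounds whose dose-response curve shows a full or clear partial loss of cell viability, called from curve shape rather than a numeric limit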;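 note: potency is the fitted concentration of half-maximal effect; cells exposed to compound for 40 hours at 37 °C before reading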); settings: qHTS
Method in brief: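 HEK293 cells in complete medium were exposed to compound for 40 hr at 37 °C, then cellular ATP was read by CellTiter-Glo luminescence. Data were normalized to DMSO (basal) and 100 uM tamoxifen (100% inhibition), and AC50 came from Hill fits.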

[3] = Cell Viability - HepG2 (AID 433; calls by dose curve;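 note: potency is the fitted concentration of half-maximal effect; potency for ATP loss meaning cytotoxicity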); settings: qHTS
Method in brief: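 In this qHTS format, a 40 h, 37 °C compound incubation of HepG2 cells in complete medium precedes a 20 min CellTiter-Glo step at room temperature. Tamoxifen and doxorubicin serve as positive controls; Hill-equation fits yield AC50.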

[4] = Cell Viability - MRC5 (AID 434; calls by dose curve;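 note: potency is the fitted concentration of half-maximal effect; potency reflects cytotoxicity seen as loss of intracellular ATP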); settings: MRC5 lung fibroblast viability, qHTS
Method in brief: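 MRC5 normal human lung fibroblasts (1500/well) were treated with compounds for 40 hr at 37 °C in complete medium, and viable cells were measured as intracellular ATP by CellTiter-Glo luminescence. AC50 came from Hill fits, normalized to DMSO and 100 uM tamoxifen.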

[5] = Cell Viability - SK-N-SH (AID 435; calls by dose curve;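 note: potency is the fitted concentration of half-maximal effect; compound exposure lasted 40 h at 37 °C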); settings: SK-N-SH neuroblastoma cell viability qHTS
Method in brief: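 Human neuroblastoma line, 40 h exposure at 37 °C, ATP quantified via luciferase luminescence; DMSO and 100 uM tamoxifen define 0 and 100% inhibition for AC50 fitting.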

[6] = biological target: Mitogen-activated protein kinase 10 (Mus musculus) (UniProt Q61831); assay: JNK3 AlphaScreen Assay (AID 530; active = well fitted curve in either direction with a large enough effect, not every such curve was filed as active;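 note: kinase came from lysate of stimulated human HepG2 cells; signal reports phosphorylation of biotinylated GST-cJun 1-79 at Ser73 with 10 µM ATP; % is set by controls: 0 for no effect and ±100 for the full control effect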); settings: JNK3 lysate, c-Jun phosphorylation; series mostly up to 57.1 µM
Method in brief: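 JNK3 came from HepG2 lysates pre-activated with IL-1beta and TNF-alpha and phosphorylated biotinylated GST-cJun (1-79) at 10 uM ATP, pH 7.6, room temperature. Compounds were titrated. AlphaScreen signal used anti-phospho-cJun (Ser73) antibody.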

[7] = Cell Viability - N2a (AID 540); settings: N2a mouse neuroblastoma cell viability; at 92.2 µM (top of the series);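 note: plate controls were DMSO alone for no effect and tamoxifen control for full effect; nearly all actives have a fitted effect of over 45% in size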
Method in brief: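 Mouse neuroblastoma N2a cells (1500/well) were preincubated 5 hr at 37 °C, then exposed to compounds for 40 hr at 37 °C in complete medium. Viability was read as intracellular ATP by CellTiter-Glo luminescence; AC50 from Hill fits.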

[8] = Cell Viability - NIH 3T3 (AID 541); settings: NIH 3T3 cell viability, qHTS; activity change, negative = cytotoxicity: at 92.2 µM (top of the series);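 note: plate controls were DMSO alone for no effect and tamoxifen positive control for full effect; nearly all actives have a fitted effect of over 25% in size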
Method in brief: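 NIH 3T3 mouse embryo fibroblasts (1000 cells/well) were plated in complete medium and treated with compound for 40 hr at 37 °C. Viability was read as intracellular ATP by CellTiter-Glo luminescence; AC50 values came from Hill-equation fits of concentration-response data.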

[9] = Cell Viability - HUV-EC-C (AID 542); settings: HUV-EC-C endothelial cell viability, qHTS; series mostly up to 92.2 µM; note: % is set by controls: 0 for no effect and ±100 for the full control effect; nearly all actives have a fitted effect of over 35% in size
Method in brief: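 HUV-EC-C normal human vascular endothelial cells, 1000 cells/well, pre-incubated 5 hr at 37 °C, then exposed to compounds for 40 hr at 37 °C in complete medium. Viability measured as intracellular ATP by CellTiter-Glo luminescence; AC50 from Hill fits.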

[10] = Cell Viability - SH-SY5Y (AID 544); settings: SH-SY5Y neuroblastoma cell viability; viability change, negative = cytotoxic: at 92.2 µM (top of the series); note: potency is the fitted concentration of half-maximal effect; nearly all actives have a fitted effect of over 55% in size
Method in brief: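 Human neuroblastoma SH-SY5Y cells (1500/well) in complete medium were exposed to compounds for 40 hr at 37 °C; intracellular ATP was then quantified by CellTiter-Glo luminescence after 20 min at room temperature. AC50 came from Hill-equation concentration-response fits.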

[11] = Cell Viability - Renal Proximal Tubule (AID 545); settings: renal proximal tubule cells viability; at 91.7 µM (top of the series), primary cells of rat origin unless noted; note: nearly all actives have a fitted effect of over 40% in size
Method in brief: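 In this qHTS format, normal rat kidney-derived proximal tubule cells in complete culture medium receive compound titrations, then sit 40 hours at 37 °C before luciferase-based ATP quantitation; potency is reported as AC50 from concentration-response curves.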

[12] = Cellular Toxicity (caspase-3) HepG2 (AID 654); settings: HepG2 caspase-3 activation, luminescence, 0% = DMSO only, 100% = tamoxifen; series mostly up to 92.2 µM;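 note: cells exposed to compound for 16 hours before reading; 0% = DMSO alone and 100% = caspase signal from 100 µM tamoxifen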
Method in brief: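 HepG2 cells (1500/well) in complete medium were treated with compounds for 16 hr at 37 °C. Caspase-3/7 activity was then read as luminescence from peptide-aminoluciferin cleavage. AC50 came from Hill fits, normalized to DMSO and 100 uM tamoxifen.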

[13] = Cellular Toxicity (caspase-3) Jurkat (AID 655); settings: Jurkat caspase-3 activation, luminescence, DMSO = 0%, tamoxifen = 100%; at 92.2 µM (top of the series);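 note: cells exposed to compound for 16 h at 37 °C before reading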
Method in brief: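 qHTS in human Jurkat T-cell leukemia line: 16 hr compound treatment at 37 °C, caspase-3/7 activity measured by Caspase-Glo luminescence. AC50 derived from Hill equation.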

[14] = Cellular Toxicity (caspase-3) SHSY5Y (AID 657); settings: SH-SY5Y caspase-3 activation, DMSO zero, 10 µM staurosporine = 100%; series mostly up to 91.7 µM
Method in brief: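 Readout: caspase-cleaved peptide-aminoluciferin substrate driving luciferase light in SH-SY5Y neuroblastoma cells after 16 h treatment. Response normalized to DMSO and 10 uM staurosporine controls.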

[15] = Cellular Toxicity (caspase-3) BJ (AID 658); settings: BJ fibroblasts, luminescence, normalized: DMSO 0%, staurosporine 100%; series mostly up to 91.7 µM
Method in brief: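 Luminescent aminoluciferin-substrate cleavage reports caspase 3/7 activity in normal human BJ fibroblasts after 16 hr compound exposure at 37 °C. Normalized to DMSO (basal) and 10 uM staurosporine (100%); AC50 from Hill fit of concentration-response.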

[16] = Cellular Toxicity (caspase-3) MRC-5 (AID 659); settings: MRC-5 cells, luminescence, normalized: DMSO 0%, 10 µM staurosporine 100%; series mostly up to 91.7 µM
Method in brief: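 Luminescence from caspase-cleaved aminoluciferin substrate (Caspase-Glo 3/7, 1 hr RT) reports caspase 3/7 activity in MRC-5 lung fibroblasts after 16 hr compound exposure. Normalized to DMSO basal and 10 uM staurosporine as 100%; AC50 from Hill fits.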

[17] = Cellular Toxicity (caspase-3) Mesangial (AID 660); settings: mesangial cells, normalized: DMSO 0%, 100 µM tamoxifen 100%; series mostly up to 91.7 µM;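 note: cells exposed to compound for 16 h before the caspase read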
Method in brief: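 Human renal glomerular mesangial cells (1000/well) were treated with compounds for 16 h at 37 °C in complete medium, then caspase 3/7 activity was read by Caspase-Glo luminescence. Data were normalized to DMSO and 100 uM tamoxifen; AC50 from Hill fits.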

[18] = Cellular Toxicity (caspase-3) SK-N-SH (AID 661); settings: SK-N-SH caspase-3 activation, qHTS, DMSO as zero, staurosporine as full; series mostly up to 91.7 µM
Method in brief: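 SK-N-SH human neuroblastoma cells (1500/well) were treated with compounds for 16 hr at 37 °C in complete medium; caspase 3/7 activity was read by Caspase-Glo luminescence. AC50 came from Hill fits of data normalized to DMSO and 10 uM staurosporine.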

[19] = Cellular Toxicity (caspase-3) H-4-II-E (AID 663); settings: H-4-II-E rat hepatoma, scaled: DMSO 0%, 100 µM tamoxifen 100%; series mostly up to 92.2 µM;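 note: cells exposed to compound for 16 hr before readout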
Method in brief: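 Luminescence from caspase-cleaved aminoluciferin substrate, read 20 min after reagent addition, reports caspase 3/7 activation in rat H-4-II-E cells after 16 hr compound exposure. Normalized to DMSO (basal) and 100 uM tamoxifen (100%); AC50 from Hill fits.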

[20] = Cellular Toxicity (caspase-3) Hek293 (AID 664); settings: HEK293 caspase-3 activation, DMSO = 0%, 100 µM tamoxifen = 100%; series mostly up to 92.2 µM;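 note: cells exposed to compound for 16 h at 37 °C before readout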
Method in brief: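 HEK293 cells were exposed to compounds in complete medium for 16 hr at 37 °C, then caspase-3/7 activity was read by Caspase-Glo 3/7 luminescence after 20 min at room temperature. Data normalized to DMSO and 100 uM tamoxifen; AC50 from Hill fits.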

C[C@H]1CCCC(=O)CCC/C=C/c2cc(O)cc(O)c2C(=O)O1
active: Potency [2] 31.1 µM and 40.2 µM | Potency [5] 59.8 µM | activity change, negative = cytotoxicity [7] -95.8% and -87.8% | activity change, negative = cytotoxicity [8] -105% | Potency [10] 12.6 µM and 31.6 µM
inactive: Potency [1] > 92 µM | Potency [3] > 92 µM | Potency [4] > 92 µM | outcome [6] | Potency [9] | activity change, negative = cytotoxicity [11] -28.2% [at 91.7 µM] | outcome [12] | caspase-3 activation [13] 17.6% and 19.1% | outcome [14] | outcome [15] | outcome [16] | outcome [17] | outcome [18] | outcome [19] | outcome [20]
